One may read the AC50 as the concentration at which the activity in the assay is half-maximal.

22 molecules from PubChem BioAssay (EPA / NIEHS) can be followed below.

Inconclusive results are not listed. The source made the active and inactive calls. Rule for the calls, unless noted: active = hit-call score of the fitted dose curve at least 0.9, where 1 is the maximum; inactive = score below 0.9.

For experiment [1], the target named is Myc proto-oncogene protein (Homo sapiens) (UniProt P01106). As to the kind of experiment: ATG_Myc_CIS: Attagene CIS-FACTORIAL HepG2 Assay for human Myelocytomatosis (Myc) Proto-Oncogene Transcription Factor (AID 2282990). The following applies: HepG2, Attagene cis-reporter transcription factor activity; actives raise or lower the signal. The method in brief: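 Multiplexed cis-reporter transcription in HepG2 cells after 24 h chemical treatment. Reporter mRNA measured by RT-PCR and capillary electrophoresis fluorescence; activity fitted bidirectionally against DMSO control.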

Experiment [2] in a line: ATG_NF_kB_CIS: Attagene CIS-FACTORIAL HepG2 Assay for human Nuclear Factor Kappa B (NF-kB) (AID 2282991). As to conditions: HepG2 Attagene cis-factorial NF-kB reporter mRNA; actives raise or lower the signal. In a few lines: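 HepG2, transient multi-reporter transfection, cis promoter elements (endogenous TFs). 24 h exposure. Total RNA → RT → PCR → 6-FAM label → HpaI → CE. Gain/loss vs DMSO.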

The nature of experiment [3]: ATG_NRF2_ARE_CIS: Attagene CIS-FACTORIAL HepG2 Assay for human Nuclear Factor Erythroid 2 Related Factor 2 (NFR2) response to Antioxidant Response Elements (ARE) (AID 2282992). As to conditions: HepG2 Attagene ARE/NRF2 reporter, transcription factor activity; actives raise or lower the signal. The method in brief:
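Endogenous transcription factor activity in human liver HepG2 cells is tracked via a cis-element-driven reporter within a multiplexed set. mRNA induction is read by RT-PCR and capillary electrophoresis after 24 h, with DMSO as baseline.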

Experiment [4] addresses Cellular tumor antigen p53 (Homo sapiens) (UniProt P04637). Put plainly: ATG_p53_CIS: Attagene CIS-FACTORIAL HepG2 Assay for human p53 Transcription Factor (AID 2282994). The following applies: HepG2 p53 cis-element reporter, Attagene mRNA; actives raise or lower the signal. The method in brief:
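Steps: transfect HepG2 with multiplexed cis reporter constructs; dose chemicals 24 h; extract RNA, reverse-transcribe, PCR-amplify reporter sequences; FAM-label, HpaI-digest, resolve fragments by CE. Activity fitted both directions relative to DMSO.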

A short description of experiment [5]: BSK_3C_TissueFactor: BioMAP Diversity Plus: 3C Assay for Tissue Factor Biomarker Activity (AID 2282997). The following applies: BioMAP 3C HUVEC, tissue factor biomarker readout; actives raise or lower the signal. The method in brief: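 Tissue factor on primary human umbilical vein endothelium was read by ELISA 24 h after dosing, gain or loss relative to DMSO. Cytotoxicity ran alongside via SRB (0.1%, TCA-fixed, 560 nm).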

Experiment [6] in a line: BSK_3C_VCAM1: BioMAP Diversity Plus: 3C Assay for Vascular cell adhesion molecule 1 (VCAM1) Biomarker Activity (AID 2282999). As to conditions: BioMAP 3C HUVEC, VCAM1 ELISA, cytokine-stimulated; actives raise or lower the signal. The method in brief: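 Vascular primary endothelium (human umbilical vein) was exposed to chemicals and assayed 24 h later. VCAM-1 levels came from ELISA, with DMSO serving as baseline for bidirectional fitting.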

Experiment [7] in a line: BSK_4H_Eotaxin3: BioMAP Diversity Plus: 4H Assay for Eotaxin 3 Biomarker Activity (AID 2283000).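 For outcome: CCL26 protein level quantified by ELISA in parallel with SRB cytotoxicity check.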 As to conditions: primary human endothelial cells (HUVEC); actives raise or lower the signal. The method in brief:
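Human umbilical vein endothelial cells (BSK_4H system) dosed with test chemical; Eotaxin-3 (CCL26) measured by ELISA 24 h after dosing. Bidirectional curve fitting relative to DMSO negative control as baseline.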

Experiment [8] in a line: BSK_3C_uPAR: BioMAP Diversity Plus: 3C Assay for Urokinase-type plasminogen activator receptor (uPAR) Biomarker Activity (AID 2282998). As to conditions: BioMAP 3C HUVEC, uPAR biomarker ELISA; actives raise or lower the signal. In a few lines:
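Human umbilical vein endothelial primary cells were exposed to test chemical for 24 h. Cell-surface uPAR was then quantified by ELISA, and responses were fitted bidirectionally against DMSO as negative control and baseline.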
A general note: ELISA stands for enzyme-linked immunosorbent assay.

The target of experiment [9] is human Peroxisome Proliferator-activated Receptor alpha (PPARa), PPARA (gene 5465) (UniProt Q07869). Put plainly: ATG_PPARa_TRANS: Attagene TRANS-FACTORIAL HepG2 Assay for human Peroxisome Proliferator-activated Receptor alpha (PPARa) (AID 2283001; active = hit-call score of the fitted dose curve at least 0.9, where 1 is the maximum;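 for AC50: potency for gain of reporter signal over DMSO so agonist or activator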). The method in brief:
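Cells (HepG2) are transfected with multiple reporter transcription units, exposed to chemical for 24 h, then total RNA is reverse-transcribed and amplified. Labelled products are quantified by capillary electrophoresis; induction is referenced to DMSO.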

A short description of experiment [10]: ATG_Oct_MLP_CIS: Attagene CIS-FACTORIAL HepG2 Assay for human Octamer-Binding Transcription Factor (Oct) (AID 2282993). As to conditions: HepG2 Attagene cis-factorial Oct reporter, mRNA; actives raise or lower the signal. In a few lines: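 HepG2 cells transiently transfected with cis-promoter-driven multiplexed reporter transcription units, dosed for 24 h. Reporter mRNA quantified by RT-PCR, fluorescent labelling, HpaI digestion and capillary electrophoresis; bidirectional fits versus DMSO baseline.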

Chain of human Peroxisome Proliferator-activated Receptor alpha (PPARa), PPARA (gene 5465) (Q07869 whole entry, looked up): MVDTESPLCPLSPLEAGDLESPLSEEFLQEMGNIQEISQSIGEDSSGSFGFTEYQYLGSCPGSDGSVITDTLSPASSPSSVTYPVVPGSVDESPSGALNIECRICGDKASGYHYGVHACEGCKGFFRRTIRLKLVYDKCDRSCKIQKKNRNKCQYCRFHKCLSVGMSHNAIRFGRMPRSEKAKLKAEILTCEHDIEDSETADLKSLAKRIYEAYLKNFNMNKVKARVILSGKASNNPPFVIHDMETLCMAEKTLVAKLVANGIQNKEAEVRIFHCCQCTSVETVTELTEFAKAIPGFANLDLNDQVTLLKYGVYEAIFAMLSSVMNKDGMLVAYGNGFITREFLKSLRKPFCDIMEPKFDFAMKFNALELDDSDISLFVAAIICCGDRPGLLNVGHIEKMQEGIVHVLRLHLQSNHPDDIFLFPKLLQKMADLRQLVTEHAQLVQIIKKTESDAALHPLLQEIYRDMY
Chain of Cellular tumor antigen p53 (Homo sapiens) (P04637 whole entry, looked up, the tested form may be a part): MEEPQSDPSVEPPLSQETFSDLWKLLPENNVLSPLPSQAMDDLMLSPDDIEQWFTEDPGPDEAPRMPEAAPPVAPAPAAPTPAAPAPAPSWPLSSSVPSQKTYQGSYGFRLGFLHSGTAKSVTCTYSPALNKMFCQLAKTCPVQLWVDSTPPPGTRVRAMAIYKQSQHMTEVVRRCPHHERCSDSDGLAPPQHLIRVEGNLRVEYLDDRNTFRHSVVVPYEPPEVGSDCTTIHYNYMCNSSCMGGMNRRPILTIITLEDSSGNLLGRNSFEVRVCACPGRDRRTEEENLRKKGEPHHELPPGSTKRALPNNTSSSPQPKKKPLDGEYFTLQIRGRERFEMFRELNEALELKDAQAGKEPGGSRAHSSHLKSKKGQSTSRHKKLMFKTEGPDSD
Chain of Myc proto-oncogene protein (Homo sapiens) (P01106 whole entry, looked up): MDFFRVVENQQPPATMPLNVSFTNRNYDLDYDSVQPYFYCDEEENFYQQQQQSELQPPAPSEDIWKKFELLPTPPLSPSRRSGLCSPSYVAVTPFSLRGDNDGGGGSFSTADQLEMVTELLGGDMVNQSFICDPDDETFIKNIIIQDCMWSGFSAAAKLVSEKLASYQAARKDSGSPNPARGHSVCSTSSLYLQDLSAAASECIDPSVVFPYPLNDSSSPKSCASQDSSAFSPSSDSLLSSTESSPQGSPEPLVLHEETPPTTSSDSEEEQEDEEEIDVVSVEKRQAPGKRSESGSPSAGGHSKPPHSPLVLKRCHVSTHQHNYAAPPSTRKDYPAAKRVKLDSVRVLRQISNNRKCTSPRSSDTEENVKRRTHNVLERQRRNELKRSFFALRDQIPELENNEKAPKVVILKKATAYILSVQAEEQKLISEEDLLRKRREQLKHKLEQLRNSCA

With `NC(=O)Cn1c(=O)cc(CCN2CCN(c3nccc4sccc34)CC2)c2ccc(F)cc21`, the result in experiment [1], in experiment [2], in experiment [4], in experiment [5], in experiment [6] and in experiment [7] was inactive. For the same molecule, in experiment [3], the AC50 is 54.3 µM (active).
For the molecule `Cc1oc(-c2ccccc2)nc1CCOc1cccc2c1ccn2CCC(=O)O`, the call in experiment [1], in experiment [2], in experiment [4], in experiment [5], in [8] and in experiment [6] was inactive. The result in [7] was inactive. The AC50 was 31.4 µM (active) in experiment [3] and 3.95 µM (active) in experiment [9].
For `Clc1cc(Cl)c(Cl)cc1Cl`, the call in experiment [1], in experiment [2], in experiment [3], in experiment [4], in experiment [8] and in experiment [6] was inactive. Moreover, the result in experiment [7] and in [9] was inactive. In experiment [5], the AC50 is 6.33 µM (active).
For the molecule `CCCCCCCCCCCCCCCCCC(=O)O`, the call in [1], in [2], in [3], in experiment [4], in experiment [5] and in [8] was inactive. The outcome in [6], in experiment [7] and in experiment [9] was inactive.
Take `CC1(C)NC(=O)NC1=O`: the call in [1], in [2], in [3], in experiment [4], in experiment [5] and in experiment [8] was inactive. Further, the result in [6] and in [7] was inactive.
With `Cc1ccc(C(C)C)c(O)c1`, the result in [1], in experiment [2], in experiment [10], in experiment [4], in experiment [6] and in [7] was inactive. Besides, the call in experiment [9] was inactive. Also, the AC50 in [3] is 100 µM (active); in experiment [5] it was 1.38 µM (active).
Take `CN[C@H]1CC[C@@H](c2ccc(Cl)c(Cl)c2)c2ccc(S(N)(=O)=O)cc21`: the molecule was classed as inactive in experiment [1], in [2], in experiment [3] and in experiment [4]. Moreover, the AC50 is 33.4 µM (active) in experiment [5], 14.3 µM (active) in [8], 30.4 µM (active) in experiment [6] and 15.2 µM (active) in experiment [7].
On to `CC(C)(C)c1cc(O)c(C(C)(C)C)cc1O`, for which the AC50 in experiment [1] is 114 µM (active); in [3], 30.5 µM (active); in experiment [5] it was 7.03 µM (active); in [6], 9.79 µM (active); in experiment [7], 6.65 µM (active). Besides, the result in [2], in experiment [4], in [8] and in experiment [9] was inactive.
Take `Cc1cccc(C)c1O`: the molecule was called inactive in experiment [1], in [2], in [3], in [10], in experiment [4] and in experiment [5]. Also, the result in [6], in experiment [7] and in [9] was inactive.
Consider `C[C@]12C=CC(=O)C=C1CC[C@@H]1[C@@H]2C(=O)C[C@@]2(C)[C@H]1CC[C@]2(O)C(=O)CO`, for which the molecule was called inactive in [1], in experiment [2], in experiment [3], in experiment [10], in experiment [4] and in experiment [5]. The outcome in experiment [6], in [7] and in experiment [9] was inactive.
Turning to `COC(=O)c1ccc(O)cc1`, the molecule was called inactive in [1], in [2], in [3], in experiment [4], in [5] and in experiment [8]. Further, the result in experiment [6], in experiment [7] and in experiment [9] was inactive.
`CCCCCCCCCCO`: the call in experiment [1], in experiment [4], in experiment [5], in experiment [6] and in experiment [7] was inactive. Moreover, the AC50 in [2] is 144 µM (active); in experiment [3] it was 158 µM (active); in [10], 173 µM (active); in experiment [9] it was 128 µM (active).
Consider `CC(CO)OC(C)CO` (stereo not drawn) (tested in a mixture with another compound), for which the call in experiment [1], in experiment [2], in [3], in experiment [4], in experiment [5] and in experiment [8] was inactive. Moreover, the outcome in experiment [6], in experiment [7] and in [9] was inactive.
Take `CCCCCC(=O)O`: the call in experiment [1], in [2], in [3], in experiment [10], in experiment [4] and in experiment [5] was inactive. For the same molecule, the result in experiment [6], in [7] and in [9] was inactive.
`CCCCOC(=O)CCCCCCCCC(=O)OCCCC`: the molecule was called inactive in experiment [1], in [2], in experiment [3], in [5], in experiment [8] and in experiment [6]. In addition, the outcome in experiment [7] was inactive. Moreover, the AC50 in experiment [4] is 156 µM (active); in experiment [9] it was 37 µM (active).
As for `CCCCCCC(=O)OCC`, the call in [1], in experiment [2], in [3], in experiment [4], in [5] and in [6] was inactive. Besides, the result in experiment [7] was inactive.
In the case of `Nc1nc(N)c2nc(CNc3ccc(C(=O)N[C@@H](CCC(=O)O)C(=O)O)cc3)cnc2n1`, the outcome in experiment [1], in [2], in [3], in experiment [4], in experiment [5] and in experiment [8] was inactive. Besides, the outcome in experiment [6] and in experiment [7] was inactive.
As to `COc1ccc2c(c1)c(CC(=O)O)c(C)n2C(=O)c1ccc(Cl)cc1`, the outcome in experiment [1], in experiment [3], in experiment [10], in [4], in experiment [5] and in [8] was inactive. The outcome in experiment [6], in experiment [7] and in [9] was inactive.
For the molecule `O=c1[nH]cc(F)c(=O)[nH]1`, the call in experiment [1], in experiment [3], in experiment [5], in experiment [6], in [7] and in [9] was inactive. The AC50 in experiment [4] is 11.5 µM (active).
In the case of `CC(=O)C(C)=CC1C(C)=CCCC1(C)C` (stereo not drawn), the molecule was called inactive in experiment [1], in experiment [3], in experiment [4], in [5], in [6] and in experiment [7]. Besides, the molecule was called inactive in experiment [9].
As to `Cc1ccc(C)c(O)c1C`, the call in [1], in experiment [2], in [3], in [4], in experiment [5] and in experiment [6] was inactive. The result in [7] and in experiment [9] was inactive.
For `CN1CCCC1=O`, the outcome in [1], in experiment [3], in [4], in [5], in experiment [6] and in experiment [7] was inactive.
